Data from PubChem BioAssay (NCI).
About 83,000 compounds went through this panel and 20% of them were active in at least one assay; those are over-represented in the sample as a whole.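 Interpretation: 100, growth as untreated; towards 0, rising growth inhibition; 0, no net growth; 0 to -100, cell death. Compounds scoring below 10 were considered active.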 Unmarked numbers belong to inactive results. Activity calls are given as the source filed them.

Experiments:
Experiment in all cases: NCI-60 one-dose screen, 48 h (100 = growth as untreated, 0 = no growth, -100 = all killed)
NCI-H226 lung = conditions: 10 µM unless noted
NCI-H322M lung = conditions: 10 µM unless noted
HOP-62 NSCLC = conditions: 10 µM unless noted
NCI-H460 lung = conditions: 10 µM unless noted
NCI-H522 lung = conditions: 10 µM unless noted
A549/ATCC NSCLC = conditions: 10 µM unless noted
786-0 renal = conditions: 10 µM unless noted
COLO 205 colon = conditions: 10 µM unless noted
DU-145 prostate = conditions: 10 µM unless noted
K-562 leukemia = conditions: 10 µM unless noted
MALME-3M melanoma = conditions: 10 µM unless noted
MDA-MB-231 breast = conditions: 10 µM unless noted
RXF 393 renal = conditions: 10 µM unless noted
SF-268 CNS = conditions: 10 µM unless noted
SF-295 CNS = conditions: 10 µM unless noted
SF-539 CNS = conditions: 10 µM unless noted
UACC-257 melanoma = conditions: 10 µM unless noted
M14 melanoma = conditions: 10 µM unless noted
HOP-92 NSCLC = conditions: 10 µM

| SMILES | growth (NCI-H226 lung) | growth (NCI-H322M lung) | growth (HOP-62 NSCLC) | growth (NCI-H460 lung) | growth (NCI-H522 lung) | growth (A549/ATCC NSCLC) | growth (786-0 renal) | growth (COLO 205 colon) | growth (DU-145 prostate) | growth (K-562 leukemia) | growth (MALME-3M melanoma) | growth (MDA-MB-231 breast) | growth (RXF 393 renal) | growth (SF-268 CNS) | growth (SF-295 CNS) | growth (SF-539 CNS) | growth (UACC-257 melanoma) | growth (M14 melanoma) | growth (HOP-92 NSCLC) |
| --- | --- | --- | --- | --- | --- | --- | --- | --- | --- | --- | --- | --- | --- | --- | --- | --- | --- | --- | --- |
| O=C1/C(=C/C=C/c2ccco2)SC(=S)N1c1ccccc1 | 67.8% | 87.2% | 104% | 91.2% | 58% | 52.9% | 71.1% | 83.2% | 97.6% | 64.6% | 15.5% | 80.3% | -33.5% (active) | 108% | 91.3% | 90.3% | 83.2% | 40.7% |  |
| Cc1ccc(CSc2nc(-c3ccc(Cl)cc3)c(C#N)c(N3CCNCC3)n2)cc1 | 90.2% |  | 80.3% | 88.6% | 95% | 81.2% | 66.8% | 109% | 82.6% | 3.43% (active) | 96.3% | 77.2% | 67.8% | 79.6% | 95.4% | 80.9% | 99.4% | 98.1% | 15.9% |
| CC(=O)c1ccc(Nc2nc(SCC(C)C)nc(-c3ccccc3)c2C#N)cc1 | 55.5% | 94.9% |  | 105% | 87.3% | 101% | 53.9% | 119% | 107% | 95.4% | 94.9% | 73.5% | -1.29% (active) | 72% | 17% | 63.9% | 105% | 103% | 44.6% |
| O=C(c1ccc(Cl)cc1)C1[C@H](c2ccc(Cl)cc2)[C@@H](c2ccccc2)NC12C(=O)Nc1ccccc12 (some centres not stated) | 53.5% | 65.5% |  | 32.7% | 78% | 42.6% | 64.2% | 73% | 65.1% | 33.6% | 78.7% | 53.6% | 48% | 48.1% | 45.6% | 74.8% | 75.2% | 50.2% | 50.4% |
| C[C@H]1c2[nH]c3ccccc3c2C[C@H]2C(=O)N(CCCCCCC(=O)NO)CC(=O)N21 | 94.6% |  | 88.7% | 82.7% |  |  | 92% | 90.3% | 95.2% | 57.3% | 41.4% | 78.5% | 93% | 90.1% | 93.6% | 73.2% | 63% | 91.4% | 67.6% |
| COc1ccc2c(c1)c(-c1cc(N)n3nc(-c4cn(C)c5ccc(OC)cc45)cc3n1)cn2C | 126% | 101% |  | -64.3% (active) | 109% | 46.1% | 91.9% | 123% | 93.1% | -16.6% (active) | 98% | 78.4% | 128% | 109% | 98.9% | 94.9% | 110% | 111% | 86.8% |
| Nc1nc(-c2cccc([N+](=O)[O-])c2)c(N=Nc2ccccc2)s1 | 73.1% |  |  | 56.6% | 48.6% |  | 59.7% | 63.1% | 69.5% | 32.8% | 103% | 62% | -16.3% (active) | 66.4% | 63% | 71.6% | 93.4% | 57.7% |  |
| Cc1cc(C)c(N2C(=O)CC(Nc3ccc(Cl)cc3Cl)C2=O)c(C)c1 (configuration not stated) | 107% | 99.8% | 104% | 105% | 93.6% | 104% | 102% | 124% | 110% | 102% | 96.7% | 102% | 121% | 106% | 105% | 96.8% | 103% |  |  |
| O=C1/C(=C/C=C/c2ccco2)SC(=S)N1C1CCCCC1 | 105% | 97.4% | 102% | 95.7% | 75.9% | 86.8% | 106% | 72.9% | 95% | 83.5% | 83.6% | 74% | 47.7% | 109% | 97.6% | 94.8% | 67.7% | 93.8% |  |
| CCNC(=O)Oc1ccc(/C(=C(/C)c2ccccc2)c2ccc(OCCN3CCCCCC3)cc2)cc1 | 55% | 71.1% | 6.15% (active) | -67.3% (active) |  | 36.1% | -91.7% (active) | -75.7% (active) | 38.7% | 2.41% (active) | -70.8% (active) | 6.37% (active) | -7.37% (active) | 31.8% | -1.08% (active) | -74.5% (active) | -48.9% (active) | -80.3% (active) | -12.8% (active) |
| C=CCn1c(-c2nc3ccc(C(=C(C#N)C#N)c4ccccc4)cc3[nH]2)cc2cc(Br)ccc21 | 66.4% | 70.6% | 59.5% | 42.2% |  | 51.7% | 59.2% | 65.3% | 72.4% | 23.7% | 84.1% | 58.3% |  | 62.9% | 43.1% | 65.3% | 70.9% |  | 63% |
| CC(C)(C)c1ccc(C(=O)Nc2sc3c(c2C(N)=O)CC/C(=N\O)C3)cc1 | 17.5% | 56.9% | 51.9% | 4.25% (active) | -2.43% (active) | 24.1% | 27.5% | 4.38% (active) | 42.2% | 7.83% (active) |  | 14.1% | -14.3% (active) | 32% | 16.8% | 21.6% | 5.76% (active) | 25% |  |
